According to PubChem BioAssay:

Assay: compounds binding Alexa647 anti-His antibody – biochemical, small-molecule microarray, 635 nm fluorescence, artefact control for SMM control protein annotation, primary screen (AID 1128);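 further: score merges feature fluorescence with signal-to-noise for each printed compound spot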
Conditions: higher = more signal

In order of rising composite z-score:
1. CO[C@H]1COC(=O)CCC[C@@H](C)[C@H](OC)COC(=O)[C@@H]2CCCN2C(=O)CC=C[C@@H]1C  -0.278
2. CC(=O)OC[C@H]1O[C@H](C#Cc2ccccc2)C=C[C@@H]1OC(C)=O  -0.223
3. O=C1[C@H]2[C@H]3[C@H](O)[C@H](O)CC(=NOCc4ccccc4)[C@H]3CC[C@H]2C(=O)N1Cc1ccc2c(c1)OCO2  -0.169
4. CO[C@@H]1COC(=O)CC=C[C@@H](C)[C@@H]2C=C[C@H](O)[C@@H](COC(=O)CC=C[C@H]1C)O2  -0.143
5. COC(=O)CC=C[C@@H](C)[C@@H](C=NOCC[C@@H]1C=C[C@H](OC(C)=O)[C@@H](COC(C)=O)O1)OC  -0.131
6. O=C1C=C[C@@H](O)[C@@H]2[C@@H]3C(=O)N(c4ccc(F)cc4F)C(=O)[C@@H]3CC[C@@H]12  -0.0956
7. O=C1[C@H]2[C@H]3[C@H](O)[C@H](O)CC(=NOCc4ccccc4)[C@@H]3CC[C@H]2C(=O)N1C[C@@H]1CCCO1  -0.016
8. CC(C)=CCCC(C)=CCON=C1C[C@@H](O)[C@@H](O)[C@@H]2[C@@H]3C(=O)N(c4cccc(Oc5ccccc5)c4)C(=O)[C@@H]3CC[C@@H]12  0.0079
9. CON=CC[C@@H]1C=C[C@H](OC(C)=O)[C@@H](COC(C)=O)O1  0.0374
10. CCC1=NOC(CCC2CC(OC(=O)NCc3cccc4c3OCO4)CC3(CCCC(COC(=O)NCCc4ccccc4OC)O3)O2)C1 (configuration not stated)  0.0887
11. CC(CCN1CCc2nc(-c3ccccc3)c(-c3ccccc3)cc2C1)=NOC[C@@H](O)[C@H]1O[C@@H]2OC(C)(C)O[C@@H]2[C@H]1O  0.107
12. C=CC[C@@H]1C=C[C@H](ON=C(C)CCN2CCc3nc(-c4ccccc4)c(-c4ccccc4)cc3C2)[C@@H](CO)O1  0.133
13. O=C1[C@H]2[C@H]3[C@H](O)[C@H](O)CC(=NOC[C@@H](O)COCc4ccco4)[C@@H]3CC[C@H]2C(=O)N1C[C@@H]1CCCO1  0.142
14. CC(C)=NOC[C@@H](C)[C@H](OCc1ccccc1)C(C)C  0.164
15. CO[C@H]1COC(=O)CC=C[C@@H](C)[C@H](NS(=O)(=O)c2ccc(C)cc2)COC(=O)CCC[C@@H]1C  0.167
16. CC(=O)OC[C@H]1O[C@@H](ON=C(C)CCN2CCCc3nc(C)c(C)cc32)[C@H](OC(C)=O)[C@@H](OC(C)=O)[C@@H]1OC(C)=O  0.269
17. O=C(NN=C1C[C@@H](O)[C@@H](O)[C@@H]2[C@@H]3C(=O)N(Cc4ccccc4)C(=O)[C@@H]3CC[C@@H]12)OCc1ccccc1  0.298
18. CCOC(=O)[C@H](CC(C)C)NC(=O)CCC1CC(OC(=O)NCc2ccc3c(c2)OCO3)CC2(CCCC(COC(=O)NCc3cccc(C(F)(F)F)c3)O2)O1 (some centres not stated)  0.339
19. CC=CC1=C(CO)C(=O)[C@@H]2O[C@@H]2C1=O  0.366
20. CCOC(=O)[C@H](CC(C)C)NC(=O)CCC1CC(OC(=O)NCc2cccc3ccccc23)CC2(CCCC(COC(=O)NCCc3ccc(Cl)cc3)O2)O1 (some centres not stated)  0.372
21. C#CCCCON=C1C[C@@H](O)[C@@H](O)[C@@H]2[C@@H]3C(=O)N(CC)C(=O)[C@@H]3CC[C@@H]12  0.399
22. COc1cccc([C@H]2Oc3ccc(OC)cc3C(=NO[C@H](C)c3cn([C@H](CO)Cc4ccccc4)nn3)[C@@H]2O)c1  0.533
23. CCOC(=O)[C@H](CC(C)C)NC(=O)CCC1CC(OC(=O)NCc2cccc3ccccc23)CC2(CCCC(COC(=O)NCCCN3CCCC3=O)O2)O1 (some centres not stated)  0.551
24. CCOC(=O)CCN1C(=O)[C@H]2[C@H]3[C@H](O)[C@H](O)CC(=NNC(=O)OCc4ccccc4)[C@@H]3CC[C@H]2C1=O  0.553
25. CC(CCN1CCc2nc(-c3ccccc3)c(-c3ccccc3)cc2C1)=NOC[C@@H](O)COCc1ccco1  0.567
26. CCOC(=O)[C@H](CC(C)C)NC(=O)CCC1CC(OC(=O)NCc2ccc3c(c2)OCO3)CC2(CCCC(COC(=O)NCCCN3CCCC3=O)O2)O1 (some centres not stated)  0.581
27. O=C1[C@H]2[C@H]3[C@H](O)[C@H](O)CC(=NOC[C@@H](O)COCc4ccco4)[C@H]3CC[C@H]2C(=O)N1C[C@@H]1CCCO1  0.605
28. COC(=O)CC=C[C@@H](C)[C@@H](C=NO[C@@H]1O[C@H](COC(C)=O)[C@@H](OC(C)=O)[C@H](OC(C)=O)[C@H]1OC(C)=O)OC  0.662
29. CCOC(=O)[C@H](CC(C)C)NC(=O)CCC1CC(OC(=O)NCc2cccc3ccccc23)CC2(CCCC(COC(=O)NCC3CCCCC3)O2)O1 (some centres not stated)  0.685
30. CC(C)CON=C1C[C@@H](O)[C@@H](O)[C@@H]2[C@@H]3C(=O)N(c4ccc(F)cc4F)C(=O)[C@@H]3CC[C@H]12  0.686
31. CCOC(=O)[C@H](Cc1ccccc1)NC(=O)CCC1CC(OC(=O)NCCc2ccc(F)cc2)CC2(CCCC(COC(=O)NCCCN3CCCC3=O)O2)O1 (some centres not stated)  0.688
32. CCOC(=O)[C@H](CC(C)C)NC(=O)CCC1CC(OC(=O)NCCc2ccc(F)cc2)CC2(CCCC(COC(=O)NCCOc3ccccc3)O2)O1 (some centres not stated)  0.744
33. COC(=O)[C@H](C)NC(=O)CCC1CC(OC(=O)NCCc2ccc(F)cc2)CC2(CCCC(COC(=O)NCCC(C)C)O2)O1 (some centres not stated)  0.959
34. COC(=O)CC=C[C@@H](C)[C@@H](C=NO[C@H](C)c1cn([C@H](CO)Cc2ccccc2)nn1)NS(=O)(=O)c1ccc(C)cc1  2.47
35. C[C@H]1CC[C@H]2C(=O)O[C@H](COc3ccc(C(C)(C)C)cc3)CN2[C@@H]1c1ccc(Br)cc1  2.63
36. CC(=O)OC[C@H]1OC(ON=CC[C@@H]2C=C[C@H](OC(C)=O)[C@@H](COC(C)=O)O2)[C@H](OC(C)=O)[C@@H](OC(C)=O)[C@@H]1OC(C)=O (some centres not stated)  2.8
37. C=CC[C@@H]1C=C[C@H](ON=C2[C@H]3CCn4c(=O)n(-c5ccccc5)c(=O)n4[C@H]3[C@H](O)[C@@H]3O[C@H]23)[C@@H](CO)O1  3.31
